Survival data for 86 compounds are collected here from PubChem BioAssay AID463173 (ICCB-Longwood Screening Facility, Harvard Medical School, 2010).

The whole screen tested about 52,000 compounds, of which about 4,300 (8.3%) were called active. The full list was thinned out, with actives kept by preference. Values without a mark were called inactive. No stated cut-off is given here; in the data, active means survival mostly below about 52% (no sharp cut-off); inactive means mostly above about 56%.

This assay has as its system DeltatarO mutant. Briefly: growth inhibition of S. aureus wild type versus tarO mutant, primary screen, teichoic acid synthesis inhibitors, RN4220, OD600 (AID 463173). The note with it: OD600, 18 h, active compounds read low, screened at 18.75 µg/mL (by protocol).
As to `Cc1ccc(C)c(NC(=O)CSc2nnc(C)n3c2cc2occc23)c1`, the survival is 66%.

In the case of `COC(=O)c1c(-c2cccs2)csc1NC(=O)COc1ccccc1`, the survival was 78%.

With `CCSc1nsc(NC(=O)Nc2cccc(F)c2)n1`, the survival is 1% (active).

Consider `O=C(Nc1ccccc1F)NC1CCN(Cc2nnnn2Cc2ccc(F)cc2)CC1`, for which the survival is 96%.

As to `COc1cccc2sc(N(Cc3cccnc3)C(=O)C3CCCCC3)nc12`, the survival is 86%.

Consider `COc1ccc(-c2cc(C(=O)NCCc3ccc(OC)c(OC)c3)c3ccccc3n2)cc1`, for which the survival was 48% (active).

Regarding `CCCOc1ccc(CNC(=O)C(NS(=O)(=O)c2cccs2)C(C)C)cc1` (stereo unspecified), the survival was 77%.

Take `CCOC(=O)c1ccccc1NC(=O)Cn1c(=O)n(Cc2nc(-c3ccccc3)no2)c(=O)c2ccccc21`: the survival is 72%.

Consider `Cc1cccc(NC(=O)c2c(N)sc3c2CCC(C)C3)c1` (stereo unspecified), for which the survival was 59%.

With `Cc1cc(NC(=O)CCn2c(=O)c3cccn3c3cccnc32)ccc1Br`, the survival is 102%.

Regarding `Cc1ccccc1Nc1c(-c2ccc(O)cc2)nc2c(C)cccn12`, the survival is 72%.

With `COc1ccc(C)cc1NS(=O)(=O)c1ccc2c(c1)[C@H]1C=CC[C@H]1[C@@H](c1cccc(Cl)c1)N2`, the survival is 57%.

As for `CCNC(=O)CC1C(=O)N(c2ccccc2)C(=O)N1Cc1ccc(F)cc1` (stereo unspecified), the survival is 74%.

Take `COc1ccccc1C(=O)N1CCC(c2c[nH]c3ccccc23)(c2c[nH]c3ccccc23)CC1`: the survival was 98%.

For the compound `COC(=O)c1c(NC(=O)COc2c(C)cccc2C)sc2c1CCCC2`, the survival is 2% (active).

Consider `CS(=O)(=O)N1CCN(c2ncnc3c(-c4ccc(Cl)cc4)nsc23)CC1`, for which the survival is 99%.

With `COc1ccccc1N1CCN(c2ncnc3c2cnn3-c2cccc(Cl)c2)CC1`, the survival was -2% (active).

For the compound `Cc1ccc(CNC(=O)c2c(Nc3ccccc3C)sc(C(=O)c3ccc(F)cc3)c2N)cc1`, the survival was 20% (active).

Turning to `CCCCOc1ccc(CNC(=O)CCCN2C(=O)CSc3c2c(C)nn3-c2ccccc2)cc1`, the survival is 72%.

On to `CC1=CC(C)C(/C=N/O)C(C)C1` (stereo unspecified), for which the survival is 94%.

Regarding `CCc1ccc2oc(-c3ccc(N)cc3)nc2c1`, the survival is 34% (active).

For `S=C(NCCCN1CCOCC1)N1CCN(c2ccccc2)CC1`, the survival was 84%.

For the compound `Cc1ccc(C(=O)Nc2cccc(C(=O)OCc3cc(=O)n4nc(C5CC5)sc4n3)c2)cc1`, the survival was 81%.

For `Cc1nnc2c(Nc3ccccc3I)nc3nonc3n12`, the survival was 77%.

As to `COc1ccc(-c2csc3ncnc(Nc4cccc(OC)c4)c23)cc1`, the survival is 69%.

Take `Cc1ccc2c(c1)-c1nc(-c3ccccc3)cc(-c3ccccc3)c1CO2`: the survival is 91%.

`CN1CCN(C(=O)C23CC4CC(CC(C4)C2)C3)CC1`: the survival is 111%.

For the compound `COC(=O)C1=C(C)NC(=O)CC1c1ccccc1` (stereo unspecified), the survival is 105%.

In the case of `CCN(CC)c1ccc(NC(=O)c2cc(C)nc3c2c(C)nn3-c2cccc(F)c2)c(C)c1`, the survival was 100%.

In the case of `COc1ccc(N2CCN(c3nc4ccc(C)cc4n4nnnc34)CC2)cc1`, the survival was -5% (active).

Consider `O=C(Nc1cccnc1N1CCOCC1)c1cc2ccccc2oc1=O`, for which the survival is 79%.

Consider `CCC(C)NC(=O)CSc1nc2cc3c(cc2c(=O)n1CCCCCC(=O)NCc1ccc(OC)cc1)OCO3` (stereo unspecified), for which the survival was 76%.

`Cc1cccc(OCCCSc2nc(-c3ccc(C(C)(C)C)cc3)nc3cc(=O)[nH]n23)c1C`: the survival was 102%.

Take `CCOc1ccccc1Nc1sc(C(=O)c2ccccc2)c(N)c1C(=O)Nc1ccccc1`: the survival is 102%.

As to `CN(C(=O)c1cc2c(Cl)nc3ccccc3c2s1)c1cccc(C(F)(F)F)c1`, the survival is 72%.

As to `CCOC(=O)c1ccc(NC(=O)CC2C(=O)N(c3ccc(F)cc3)C(=O)N2Cc2ccc3c(c2)OCO3)cc1` (stereo unspecified), the survival was 116%.

For `Clc1cccc(-n2ncc3c(NCCC4=CCCCC4)ncnc32)c1`, the survival is 37% (active).

`Cc1cccc(OCC(=O)N(Cc2ccc(C(C)C)cc2)Cc2ccco2)c1C`: the survival is 49%.

As to `O=C(CCCc1nc(-c2ccccc2)no1)Nc1cc(C(F)(F)F)cc(C(F)(F)F)c1`, the survival is 19% (active).

Take `CCN(c1ccccc1)S(=O)(=O)c1ccc(NC(=O)c2cc(=O)c3ccccc3o2)cc1`: the survival is 63%.

With `CN(C)C(=O)CSc1n[nH]c(-c2ccccc2)n1`, the survival is 103%.

On to `O=C1CCCc2cc(S(=O)(=O)NCC3CCC(C(=O)Nc4ccccc4F)CC3)ccc2N1` (stereo unspecified), for which the survival was 93%.

On to `COc1cc(Cl)c(C)cc1NC(=O)c1cc2c(s1)-c1c(C)cccc1OC2`, for which the survival is 90%.

As to `Cc1cccc(Nc2nn3c(=O)c4cc5c(cc4nc3s2)OCO5)c1`, the survival was 116%.

`COc1ccc(N2CCN(c3csc4ccccc4c3=O)CC2)cc1`: the survival was 81%.

On to `Cc1[nH]c2ccccc2c1C(c1ccccc1)c1cccs1` (stereo unspecified), for which the survival was 7% (active).

For the compound `CC(=O)c1ccc(NC(=O)COc2ccccc2-c2nc(-c3ccc(C)cc3)no2)cc1`, the survival is 57%.

For the compound `Cc1cc(OC(=O)c2cccs2)cc(OC(=O)c2cccs2)c1`, the survival was 99%.

As for `N/N=C1\C(=N/O)CCc2nonc21`, the survival is 95%.

`Cc1c(Cl)cccc1-c1ccc(CNc2ccc3[nH]c(=O)[nH]c3c2)o1`: the survival is 51%.

Turning to `Oc1cc2ccsc2c2ccccc12`, the survival is 9% (active).

Take `O=C(NCC1CCCO1)Nc1c[nH]c2c(Cl)cccc2c1=O` (stereo unspecified): the survival was 97%.

Turning to `COc1ccccc1NC(=O)CN1C(=O)c2cccc3cccc1c23`, the survival is 62%.

With `CC1=C(C)CC(C(=O)Nc2ccc(NC(=O)NC3CCCCC3)cc2)C(C(=O)O)C1` (stereo unspecified), the survival is 81%.

Consider `Cc1ccn2c(Nc3c(C)cccc3C)c(-c3ccsc3)nc2c1`, for which the survival is 35% (active).

For `O=C(O)CSc1nc2ccc(Cl)cc2[nH]1`, the survival is 84%.

On to `Cc1ccc(NC(=O)CSc2nc(C)c(Cc3ccccc3)c(=O)[nH]2)cc1`, for which the survival is 48%.

`Cc1ccc(O)c(NC(=O)CCSc2nc(-c3ccco3)cc(C(F)(F)F)n2)c1`: the survival was 28% (active).

Take `Cc1cccc(NC(=O)C2CCCN(S(=O)(=O)c3cccc4nonc34)C2)c1` (stereo unspecified): the survival was 92%.

Take `COc1cc(Cl)c(C)cc1NC(=O)Cn1ncc2c1-c1cc(C)ccc1OC2`: the survival was 58%.

As for `CCc1cccc(CC)c1NC1=NS(=O)(=O)c2ccccc21`, the survival was 70%.

As to `CC1=C(C(=O)N2CCN(c3ccc(Cl)cc3)CC2)C2(CCC(C)CC2)OC1=O` (stereo unspecified), the survival is 121%.

Turning to `CCOC(=O)c1c(C)[nH]c(CCC(=O)NC(C)c2ccccc2)c1C` (stereo unspecified), the survival is 94%.

`CCOCCn1ccc2c(OCC(=O)Nc3cc(C)cc(C)c3)cccc2c1=O`: the survival was 83%.

With `Cc1ccc(-n2c(=O)c3c4c(sc3n(CC(=O)C(C)(C)C)c2=O)CCCCC4)cc1C`, the survival is 89%.

Take `CCS(=O)(=O)c1oc(-c2ccc(F)cc2)nc1S(=O)(=O)c1ccc(Br)cc1`: the survival is -5% (active).

For `COc1ccccc1-c1nnc(SCC(=O)c2ccc(F)cc2)n1-c1ccccc1`, the survival is 6% (active).

Regarding `N#CC(C#N)=C1c2ccccc2-c2nc(C#N)c(C#N)nc21`, the survival was 4% (active).

Consider `CCOc1ccc(CNC(=O)c2sc3nc(C)cc(C)c3c2-n2cccc2)cc1`, for which the survival was 75%.

On to `COc1ccc(-n2nc3ccc(NC(=O)c4cc5ccccc5o4)cc3n2)cc1Cl`, for which the survival was 159%.

As for `Cc1cc(C)c(C#N)c(N2CCN(c3cccc(C)c3C)CC2)n1`, the survival is 106%.

For `Cc1cccc(NC(=O)c2c(C)oc3ncn(CC(C)C)c(=O)c23)n1`, the survival was 72%.

Regarding `COC(=O)c1nnn(CC(=O)Nc2c(C)cccc2C)c1N`, the survival was 87%.

Consider `COc1cc(Cl)c(C)cc1NC(=O)CCn1c(=O)c2cccn2c2cccnc21`, for which the survival was 83%.

In the case of `COc1ccccc1C(=O)NCc1ccc2c(c1)CCN2C(=O)c1cccc(C)c1`, the survival was 77%.

For the compound `Cc1ccc2onc(CC(=O)N3CCN(c4ccccc4)CC3)c2c1`, the survival is 40% (active).

Take `Cc1ccc(NC(=O)C(Cc2ccccc2)n2cccc2)cc1` (stereo unspecified): the survival is 76%.

For `CCN(C(=O)Cn1nc(Cc2ccncc2)c2ccccc2c1=O)c1cccc(Cl)c1`, the survival is 83%.

On to `COc1ccc(CN(Cc2ccco2)c2cnc(S(C)(=O)=O)nc2C(=O)Nc2ccc(F)cc2)cc1`, for which the survival was 49%.

`Cc1cc(C)n(-c2nc(C)c(C)c(=O)n2CC(=O)Nc2ccc(Cl)c(Cl)c2)n1`: the survival was 82%.

Regarding `CCCc1ccc(OC(C)c2nc(-c3ccc(-n4cccc4)cc3)no2)cc1` (stereo unspecified), the survival is 52% (active).

For `CC(C)COc1ccc(C(=O)Nc2scc(-c3ccc(Br)cc3)c2C(=O)OC(C)C)cc1`, the survival is 53%.

As for `COc1ccc2nc(NC(=O)c3nc(S(=O)(=O)Cc4ccc(C)cc4)ncc3Cl)sc2c1`, the survival was 82%.

Regarding `Cc1ccccc1S(=O)Cc1ccc(C(=O)N2CCN(c3cccc(C)c3C)CC2)o1` (stereo unspecified), the survival was 61%.

Regarding `Cc1ccc(-c2nnc(SCC(=O)N3CCc4ccccc43)o2)cc1`, the survival is 95%.

With `COc1ccc(CCNC(=O)C2CCN(c3nc4ccccc4nc3C(F)(F)F)CC2)cc1OC`, the survival was 92%.
